Measurements taken from PubChem BioAssay AID1508611 (The Scripps Research Institute Molecular Screening Center, 2020).
The campaign covered roughly 6,700 compounds. About 20 (0.3%) were called active.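 Rule for the calls: active = mean percent activation in the counterscreen above 29.09%; inactive = the rest.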 The full list was thinned out, with actives kept by preference.

biological target: Glucose-dependent insulinotropic receptor (Homo sapiens) (UniProt Q8TDV5); assay: GPR119 activators in beta-arrestin cells, counter-screen for GPR151 activator project, cell-based, PathHunter beta-arrestin, luminescence, triplicate (AID 1508611); settings: 90 min, at 11.2 µM, hits give high values, 0 = compound-well median, 100 = enzyme-acceptor control;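 note: counterscreen on off-target GPR119 to flag nonselective hits from the GPR151 activator screen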
Sequence (Q8TDV5 whole entry, looked up): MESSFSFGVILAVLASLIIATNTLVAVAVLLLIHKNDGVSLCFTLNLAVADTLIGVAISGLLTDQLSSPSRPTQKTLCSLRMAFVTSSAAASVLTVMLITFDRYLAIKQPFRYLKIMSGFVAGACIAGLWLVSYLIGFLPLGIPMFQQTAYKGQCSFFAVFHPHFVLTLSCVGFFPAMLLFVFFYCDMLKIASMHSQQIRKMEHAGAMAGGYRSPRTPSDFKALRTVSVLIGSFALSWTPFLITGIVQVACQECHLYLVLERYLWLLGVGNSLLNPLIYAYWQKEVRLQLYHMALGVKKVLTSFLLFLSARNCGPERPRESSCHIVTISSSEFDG

Row | SMILES | activation
1 | O=C(CC12CC3CC(CC(C3)C1)C2)Nc1ccc2oc(=O)ccc2c1 | -8.76% (inactive)
2 | C=C(C)CSc1nc2sc3c(c2c(=O)n1-c1ccc(OC)cc1)CC(C)(C)OC3 | 13.8% (inactive)
3 | CCCOC1(C(F)(F)F)NC(=O)N(c2ccc(C(C)C)cc2)C1=O (stereo not given) | -7.99% (inactive)
4 | CC(=O)Nc1nc(C(=O)Nc2nc(-c3sc(C)nc3C)cs2)cs1 | 13.5% (inactive)
5 | C/C(=N/N1CCN(Cc2ccc(C)cc2C)CC1)c1ccc([N+](=O)[O-])cc1 | -0.84% (inactive)
6 | O=C(CSc1ccc(F)cc1)Nc1cccc2ccccc12 | -0.98% (inactive)
7 | CN1C(=O)c2ccc(N3C(=O)c4cccc([N+](=O)[O-])c4C3=O)cc2C1=O | -8.76% (inactive)
8 | O=C(NCc1ccsc1)c1ccc(-n2cccc2)cc1 | -3.28% (inactive)
9 | CCOc1ccccc1-c1cc(C(=O)N2CCOCC2)c2ccccc2n1 | -4.4% (inactive)
10 | CC(C)(C)NC(=O)Cc1coc2ccc3ccccc3c12 | -5.33% (inactive)
11 | CC1=C(C(=O)Nc2cccc(F)c2)C(c2ccccn2)C2=C(CCCC2=O)N1 (stereo not given) | 0.3% (inactive)
12 | COc1ccc2c(c1)C=C(CN1CCN(CC3CCCCC3)C(CCO)C1)CO2 (stereo not given) | 10.3% (inactive)
13 | O=C(Cc1cccs1)Nn1c(-c2cccc([N+](=O)[O-])c2)nc2ccccc2c1=O | 13.2% (inactive)
14 | CC(C)n1c(=O)[nH]c2c(C(N)=O)nc(-c3ccc(-c4ccccc4)cc3)nc21 | 8.53% (inactive)
15 | Cc1ccccc1C(=O)NCc1nc(-c2ccc(Cl)cc2)no1 | 10.3% (inactive)
16 | CC(C)(C)C1(O)CCN2C[C@H]3c4ccccc4CCc4cccc(c43)[C@@H]2C1 (stereo not given in full) | 2.66% (inactive)
17 | CCOC(=O)c1cc2cc(-c3c(C)oc4cc(OC(C)=O)ccc4c3=O)ccc2o1 | -2.06% (inactive)
18 | CC(=O)c1cccc(-c2nc(Nc3ccc(Oc4ccccc4)cc3)c3ncn(-c4ccsc4)c3n2)c1 | 1.29% (inactive)
19 | CCOc1ccc(NC(=O)N2CCN(CC)CC2)cc1 | 6.5% (inactive)
20 | CN(CC(=O)Nc1cccc2c1CCCC2)S(=O)(=O)c1ccc(Cl)cc1 | -16% (inactive)
21 | COc1ccc(OC)c(S(=O)(=O)Oc2ccc(Cl)c3cccnc23)c1 | 14.7% (inactive)
22 | COC(=O)[C@@H]1CC[C@H](C)[C@@H](c2ccc(C)cc2)N1C(=O)c1ccc(/C=N/O[C@H](C)c2cn([C@@H]3COC[C@H]3O)nn2)cc1 | -5.11% (inactive)
23 | CCOc1ccc(/C=C2N=C(/C=C/c3cccc(Cl)c3Cl)OC\2=O)cc1 | 0.65% (inactive)
24 | O=C(NCCOc1ccccc1)c1cnc(N2CCN(c3ccccn3)CC2)s1 | 1.31% (inactive)
25 | COc1cc([N+](=O)[O-])ccc1NC(=S)NCc1cc(C)n(C)n1 | -4.23% (inactive)

Row | SMILES | activation
26 | O=C(O)COc1ccc(N2C(=O)C(=O)/C(=C(\O)c3ccccc3)C2c2ccc(Cl)cc2Cl)cc1 (stereo not given) | 1.15% (inactive)
27 | C[C@H]1Cc2c(COc3ccccc3)nc3c(c2CO1)CN(C(=O)NCc1ccco1)CC3 | 9.06% (inactive)
28 | C=CCn1c(=O)c2ccc(C(=O)NCc3ccc4c(c3)OCO4)cc2n(CC(N)=O)c1=O | 5.23% (inactive)
29 | O=C(COc1ccc(CO)cc1)Nc1ccc(Cl)c(Cl)c1 | -3.53% (inactive)
30 | CCc1ccc(-c2ccc(C3CCC(CC)CC3)cc2)nc1 (stereo not given) | -6.15% (inactive)
31 | COCCn1c(C)cc(C(=O)CSc2nnc(-c3ccccc3)o2)c1C | 0.76% (inactive)
32 | Cc1ccc(NC(=O)c2cccc(N(C)C)c2)cc1NC(=O)c1ccc(O)cc1 | -0.12% (inactive)
33 | COc1ccc(NC(=S)N2CCN(S(=O)(=O)c3ccc(F)cc3)CC2)c(OC)c1 | -3.67% (inactive)
34 | COc1cc(/C=N/N=C2/NC(=O)CS2)ccc1OC(=O)c1ccccc1C | -7.49% (inactive)
35 | COc1ccc(-c2noc(N3CCC(C(=O)NCCCN4CCN(C)CC4)CC3)n2)cc1 | 3.82% (inactive)
36 | COC(=O)CN1C=C(C(=O)OC)C(c2ccc(OC)c(O)c2)C(C(=O)OC)=C1 | 20.6% (inactive)
37 | CC(C)n1c(Nc2ccc3ncccc3c2)nc2c(NC3CC3)ncnc21 | 3.65% (inactive)
38 | O=C(NCc1nnc(SCC(=O)N2N=C(c3cccs3)CC2c2ccc(F)cc2)n1Cc1ccccc1)c1cccc(F)c1 (stereo not given) | -10.8% (inactive)
39 | COc1ccc(C2=NN(C(=O)c3cc(OC)c(OC)c(OC)c3)C(c3ccc(Cl)cc3)C2)cc1OC (stereo not given) | 10.6% (inactive)
40 | CO[C@@H]1COC(=O)[C@@H](C)COC(=O)[C@H](C)NC(=O)C/C=C/[C@H]1C | 10.4% (inactive)
41 | CC(C)C(=O)NNS(=O)(=O)c1ccc([N+](=O)[O-])cc1 | 0.04% (inactive)
42 | Cc1ccc2cc(C#N)c(SCCO)nc2c1 | -5.53% (inactive)
43 | Cc1nc(-c2cccc(NC(=O)C3CC(=O)c4ccccc43)c2)cs1 (stereo not given) | 4.74% (inactive)
44 | Cc1ccccc1CC1(CO)CCCN(Cc2ccncc2)C1 (stereo not given) | -3.82% (inactive)
45 | COc1ccc(C2(C)NC(=O)N(CC(=O)Nc3ccc4ccccc4c3)C2=O)cc1 (stereo not given) | 5.1% (inactive)
46 | NC(=S)N/N=C/c1ccc([N+](=O)[O-])cc1 | 6.78% (inactive)
47 | COc1ccc(C(=O)Nc2ccc(S(=O)(=O)NC(C)C)cc2)cc1 | 13.4% (inactive)
48 | CCN(CC)c1nc(Nc2cc(OC)c(OC)c(OC)c2)nc(N2CCOCC2)n1 | -4.38% (inactive)
49 | FC(F)(F)c1ccc(Cn2cnc3c(NCc4cccc(C(F)(F)F)c4)nc(Nc4ccc(N5CCOCC5)cc4)nc32)cc1 | -10.4% (inactive)
50 | COc1ccc(Nc2nc(-c3ccc(F)cc3)cs2)c(OC)c1 | 5.77% (inactive)
